# Data reported in PubChem BioAssay.
# A number with no mark means an inactive call. No rule for the calls is given here.
# Biological target: Pantothenate synthetase (Mycobacterium tuberculosis (strain ATCC 25618 / H37Rv)) (UniProt P9WIL5)
# Test: Coupled enzyme confirmation of inhibitors against recombinant Mtb PanC (AID 375);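 also: 0% = full reaction with vehicle and 100% = no enzyme background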
# Conditions: coupled enzyme assay; at 10 µM, stronger effect = higher value
# Sequence of Pantothenate synthetase (Mycobacterium tuberculosis (strain ATCC 25618 / H37Rv)) (P9WIL5 whole entry, looked up): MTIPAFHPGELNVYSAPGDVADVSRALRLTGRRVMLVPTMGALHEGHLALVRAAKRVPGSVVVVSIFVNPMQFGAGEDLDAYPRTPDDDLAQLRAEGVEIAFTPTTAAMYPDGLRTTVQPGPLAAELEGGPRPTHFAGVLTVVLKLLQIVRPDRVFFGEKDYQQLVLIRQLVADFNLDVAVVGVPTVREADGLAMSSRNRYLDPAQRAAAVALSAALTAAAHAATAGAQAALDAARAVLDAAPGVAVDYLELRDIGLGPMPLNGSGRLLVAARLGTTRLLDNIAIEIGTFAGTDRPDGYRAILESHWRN
row,SMILES,inhibition [%]
1,O=C(NC1CCCC1)C(c1ccco1)N(Cc1ccccc1)C(=O)c1csnn1 (stereo not given),0
2,c1coc(Cn2nnnc2CN2CCN(C3CCCC3)CC2)c1,0
3,CCOC(=O)C1CCCN(C(=O)c2ccc(CS(=O)(=O)Cc3ccccc3C)o2)C1 (stereo not given),3
4,CC(=O)c1ccc(NC(=O)c2cc(CC(C)C)on2)cc1,0
5,O=C(OCC(=O)c1ccccc1Br)c1ccccn1,3
6,CCOC(=O)c1[nH]c(C)c(C(=O)NC)c1C,0
7,COc1cccc(-n2nnnc2SCC(=O)NCc2ccco2)c1,0
8,Cc1onc(-c2ccccc2)c1C(=O)N1CCN(C(=O)c2ccco2)CC1,0
9,CN(CCCC(=O)Nc1ccncc1)S(=O)(=O)c1ccc(Cl)cc1,3
10,O=C(OCc1ccccc1F)c1ccc2c(c1)OCCO2,3
11,CC1(C)CC(=O)C(CC2=C(O)CC(C)(C)CC2=O)=C(O)C1,4
12,Cc1ccc(O)c(C(CC(=O)N2CCCC2)c2ccccc2)c1 (stereo not given),0
13,O=C(NCc1cccnc1)c1ccc(Cl)c(Cl)c1,0
14,CC1Cc2ccccc2N1Cc1cc(=O)n2ccsc2n1 (stereo not given),0
15,CCn1cnc2cc(NCc3cccc(OC)c3O)ccc21,12
16,COc1ccc(-c2onc(C)c2-c2ccccc2)c(O)c1,3
17,CCCCNC(=O)C(C#N)c1nc2ccccc2nc1N1CCCC1 (stereo not given),0
18,CCOC(=O)c1cnc(SC2CC(=O)N(c3ccc(OC)c(OC)c3)C2=O)nc1N (stereo not given),0
19,Cn1c(C(=O)N2CCCC(C(=O)NCCCc3ccccc3)C2)cc2sccc21 (stereo not given),0
20,Cc1oncc1C(=O)Nc1ccc(C(F)(F)F)cc1,8

row,SMILES,inhibition [%]
1,COC(=O)c1ccc(CSc2nc3ccccc3s2)o1,0
2,Cc1c(OCC(F)(F)F)ccnc1CS(=O)c1nc2ccccc2[nH]1 (stereo not given),6
3,CCCCN(C)Cc1c(O)ccc2c(-c3ccccc3)cc(=O)oc12,1
4,COc1cccc(OC)c1C(=O)Nc1cccc(C(C)=O)c1,2
5,COc1ccccc1N1CCN(C(CNS(=O)(=O)c2cc(F)ccc2F)c2cccnc2)CC1 (stereo not given),0
6,CC1=C(C(=O)OC2CCCCC2)C(c2cccnc2)n2ncnc2N1 (stereo not given),0
7,CC(C)NCC(O)COc1cccc2[nH]ccc12 (stereo not given),0
8,c1ccc2c(CC3=NCCN3)cccc2c1,0
9,O=C(NC1CCCc2ccccc21)c1ccc(CNc2c(N3CCOCC3)c(=O)c2=O)cc1 (stereo not given),0
10,CC1CCc2nn(CC(=O)NCc3ccc4c(c3)OCO4)cc2C1 (stereo not given),1
11,Cc1c(Cc2ccccc2)sc(N)c1C(N)=O,0
12,NC(=O)OCC(COC(N)=O)c1ccccc1,1
13,CCOc1ccc(-c2c(C#N)c(N)nc3c2c(=O)n(C)c(=O)n3C)cc1OC,6
14,Cc1nc2ccccc2n1CCC(=O)Nc1cccc(F)c1,4
15,O=C(O)CCN(CCC(=O)O)c1nnc(SCc2ccccc2)s1,2
16,O=C(Cn1c(=O)oc2ccccc21)N1CCN(c2ccccc2)CC1,0
17,COc1c2ccoc2nc2c(OC)c(OCC(O)C(C)(C)O)ccc12 (stereo not given),0
18,CCCCCCNC(=O)Cc1c(O)c2ccccc2[nH]c1=O,5
19,Cc1onc(-c2c(Cl)cccc2Cl)c1C(=O)NCCN1CCOCC1,6
20,O=C(NC1CCCCC1)C(c1ccco1)N(Cc1cccnc1)C(=O)C1COc2ccccc2O1 (stereo not given),2
